# Some of the results follow. Unmarked numbers belong to inactive results. Active and inactive are the calls of the source. Cut-off read from the data, not from the text of the source: active = activation above about 33%; inactive = the rest.
# Assay: NPY-Y2 potentiators or agonists, counter-screen for NPY-Y1 potentiator project, cell-based, fluorescence (AID 1649)
# Settings: HEK293-CNG cells, membrane-potential fluorescence (FLIPR), 1536-well; at 3.6 µM; hits give high values
row,SMILES,activation
1,COC(=O)c1ccc(NC(=O)CN(c2ccc(C)cc2)S(=O)(=O)c2c(C)n[nH]c2C)cc1,27.7%
2,O=C(c1cccs1)N1CCN(C(=O)N2CCOCC2)CC1,-5.13%
3,CCn1c2ccccc2c2cc(NC(=O)Nc3ccc([N+](=O)[O-])cc3C)ccc21,20.9%
4,COCCn1nnnc1C(c1ccccc1Cl)N1CCN(c2ccccc2OC)CC1 (stereo unspecified),-5.69%
5,O=[N+]([O-])c1cc(Cl)cc(/C=N/NC(=S)Nc2cc(S(=O)(=O)N3CCOCC3)ccc2Cl)c1O,64.8% (active)
6,O=C1/C(=C/c2coc3ccc(O)cc3c2=O)SC(=S)N1c1ccccc1,17.4%
7,CC(=O)c1ccc(NC(=O)C2CC(=O)Nc3nc4ccccc4n32)cc1 (stereo unspecified),22.9%
8,COC(=O)c1sc(-c2ccc(C(C)(C)C)cc2)cc1NC(=O)/C=C/C(=O)O,26.2%
9,N#Cc1ccc(C(=O)Nc2nc(-c3cccs3)c(C(=O)C(F)(F)F)s2)cc1,-11.7%
10,O=C(Nc1ccc2c(c1)CCC2)c1cccc(S(=O)(=O)Nc2ccccc2Cl)c1,-2.29%
11,CC1=C/C(=N\OS(=O)(=O)c2ccccc2)C=CC1=O,35.6% (active)
12,O=C(Nc1ccccc1C(F)(F)F)c1cc(-c2ccc(O)cc2)on1,-13.4%
13,Cc1ccccc1NCC(=O)N/N=C\c1ccc([N+](=O)[O-])s1,26.6%
14,CSc1nc(-c2ccco2)nn1C(=O)c1ccccc1Cl,18.9%
15,Cc1cccc(OCC(O)CN2CCN(CCN3C(=O)c4cccc5cccc(c45)C3=O)CC2)c1C (stereo unspecified),49.7% (active)
16,CN1C(=O)c2ccccc2C(C(=O)NCCCN2CCCC2)C1c1c[nH]c2ccccc12 (stereo unspecified),-3.74%

# Reference: PubChem BioAssay AID1649 (The Scripps Research Institute Molecular Screening Center, 2009)
